17 molecules from PubChem BioAssay can be followed below.

Test [1] deals with XIP peptide (Xip251-270) binding. In words: XIP fragment 251-270 binding compounds – biochemical, small-molecule microarray, fluorescence 635/667 nm, 0.1 µg/mL protein, primary screen (AID 1182). Particulars: fluorescent protein binding, 635 nm, higher = more signal, called active from +8 up or from −8 down.
Test [2] concerns XIP peptide (Xip251-270). Put plainly: compounds binding XIP fragment 251-270 – biochemical, small-molecule microarray, fluorescence 635/667 nm, 0.5 µg/mL protein, primary screen (AID 1183). The conditions noted are these: fluorescence 635 nm, higher = more signal.
Test [3] can be described thus: blood-stage malaria parasite viability loss – strain 3D7, DAPI fluorescence, 100 nL, primary screen (AID 1184).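 Note: parasites grown inside human red blood cells in medium with human serum.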 Particulars: P. falciparum 3D7 growth, 3 d, higher = more signal.
The target in test [4] is Homeobox protein Hox-A13 (Mus musculus) (UniProt Q62424). Put plainly: disruptors of Hoxa13 oligonucleotide interaction – biochemical, fluorescence polarization, labeled oligonucleotide, primary screen (AID 1185). The conditions noted are these: Hoxa13:DNA binding, 15 min, higher = more signal, called active from +8 up or from −8 down.
Test [5] can be described thus: blockers of DNA damage checkpoint Chk1 activation – imaging, HeLa, hydroxyurea, phospho-Chk1 antibody, percent positive cells, primary screen (AID 1186). Particulars: hydroxyurea-induced phospho-Chk1 immunofluorescence imaging, higher = more signal.
Test [6] is described as follows: blockers of DNA damage checkpoint Chk1 activation – imaging, HeLa, hydroxyurea, phospho-Chk1 nuclear intensity, primary screen (AID 1187). Particulars: hydroxyurea-induced phospho-Chk1 immunofluorescence imaging, higher = more signal.

Activity calls are given as the source filed them. Unless noted, the rule behind the calls is not given here.

Chain of Homeobox protein Hox-A13 (Mus musculus) (Q62424 whole entry, looked up): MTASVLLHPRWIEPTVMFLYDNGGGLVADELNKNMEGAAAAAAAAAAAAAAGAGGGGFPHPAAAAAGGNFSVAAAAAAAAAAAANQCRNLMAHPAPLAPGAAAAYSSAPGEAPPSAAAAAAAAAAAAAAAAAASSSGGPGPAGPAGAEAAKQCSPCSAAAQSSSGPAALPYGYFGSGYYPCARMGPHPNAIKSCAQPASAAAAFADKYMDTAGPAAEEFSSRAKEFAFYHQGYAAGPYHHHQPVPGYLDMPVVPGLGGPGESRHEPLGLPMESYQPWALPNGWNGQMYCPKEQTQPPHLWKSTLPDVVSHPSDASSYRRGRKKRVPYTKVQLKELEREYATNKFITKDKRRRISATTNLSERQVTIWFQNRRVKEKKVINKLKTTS

In the case of `CC(C)=CCCC(C)=CC(O)C1C=CC2C(=O)N(C)C(=O)C2N1Nc1ccccc1` (configuration not stated), the results for the composite z-score in test [1] and in test [2] were 0.438 (inactive) and 0.624, respectively. In addition, the z-score in test [3] was -0.49; in test [4] it was -3.34 (inactive); in test [5], -1.1 (inactive); in test [6], -1.34 (inactive).

With `Oc1ccc2cc[n+](Cc3sc4ccccc4c3Cl)cc2c1`, the composite z-score in test [1] is 0.558 (inactive); in test [2], 0.904. For the same molecule, the z-score in test [3] is -1.11; in test [4] it was -4.76 (inactive); in test [5], -0.0224 (inactive); in test [6] it was -0.106 (inactive).

With `CN1C(=O)C2C=CC(C(O)c3ccco3)N(Nc3ccccc3)C2C1=O` (configuration not stated), the composite z-score in test [1] was -0.225 (inactive); in test [2], 0.343. Also, the z-score was -0.142 in test [3], -3.54 (inactive) in test [4], -0.221 (inactive) in test [5] and -0.752 (inactive) in test [6].

Regarding `C=CCC(OC(C)=O)[C@@H]1[C@@H](N(Cc2ccc(-c3ccccc3)cc2)C(=O)c2cccc3ccccc23)c2cc(OCCCO)ccc2N1C(=O)c1ccc(-c2ccccc2)cc1` (some centres not stated), the composite z-score is -0.299 (inactive) in test [1] and -0.321 in test [2]. Moreover, the z-score in test [3] is -2.81; in test [4], -1.22 (inactive); in test [5], -0.627 (inactive); in test [6], -0.234 (inactive).

Turning to `Cc1ccc(N2C(=O)c3ccccc3[C@@H](C(=O)NC3CC3)[C@@H]2c2ccc(CO)cc2)nc1`, the composite z-score in test [1] was -1.49 (inactive); in test [2], -0.0549. Besides, the z-score in test [3] is -0.651; in test [4], -1.95 (inactive); in test [5], -0.0109 (inactive); in test [6], -0.28 (inactive).

Turning to `COc1ccc(C#Cc2ccc3c(c2)[C@]2(C(=O)N3)[C@H](c3ccccc3OCCO)N3[C@H](c4ccccc4)[C@H](c4ccccc4)OC(=O)[C@H]3[C@@H]2C(=O)Nc2nc3ccccc3s2)cc1`, the composite z-score was 0.881 (inactive) in test [1] and 0.68 in test [2]. Moreover, the z-score in test [3] is -1.9; in test [4], 2.72 (inactive); in test [5] it was 0.165 (inactive); in test [6], 0.265 (inactive).

In the case of `O=C(c1ccccc1)N1C(=O)[C@]2(COC(c3ccc(OCCCO)cc3)=N2)Cc2ccccc21`, the composite z-score in test [1] is 0.819 (inactive); in test [2], 0.908. Besides, the z-score in test [3] is -2.14; in test [4], -5.86 (inactive); in test [5], -0.255 (inactive); in test [6] it was -0.361 (inactive).

As to `COc1ccc(C(O)C2C=CC3C(=O)N(Cc4ccccc4)C(=O)C3N2n2cnnc2)cc1OCc1ccccc1` (configuration not stated), the composite z-score was 0.442 (inactive) in test [1] and 0.159 in test [2]. Also, the z-score in test [3] was -0.951; in test [4] it was -2.23 (inactive); in test [5], -0.537 (inactive); in test [6], -0.462 (inactive).

Consider `CN1C=C(C(=O)OCCS(C)(=O)=O)C(C(=O)OCCS(C)(=O)=O)=CC(c2ccc(CO)cc2)=CC1C1CC1` (configuration not stated), for which the composite z-score was 0.943 (inactive) in test [1] and -0.452 in test [2]. Moreover, the z-score in test [3] was -2.35; in test [4], -5.4 (inactive); in test [5] it was -1.15 (inactive); in test [6] it was 0.15 (inactive).

Regarding `CC(C)C(O)C1C=CC2C(=O)NC(=O)C2N1Nc1ccc(Cl)cc1Cl` (configuration not stated), the composite z-score in test [1] was 0.471 (inactive); in test [2] it was -0.615. For the same molecule, the z-score in test [3] was 0.0359; in test [4] it was -3.95 (inactive); in test [5], 0.998 (inactive); in test [6], 0.237 (inactive).

For the molecule `O=C1O[C@@H](c2ccccc2)[C@@H](c2ccccc2)N2[C@@H](c3ccccc3OCCO)[C@]3(C(=O)Nc4ccccc43)[C@@H](C(=O)Nc3nc4ccccc4s3)[C@H]12`, the composite z-score in test [1] is 1.13 (inactive); in test [2], 0.797. The z-score was -1.54 in test [3], 1.91 (inactive) in test [4], 0.489 (inactive) in test [5] and 0.794 (inactive) in test [6].

On to `COC(=O)[C@@]1(Cc2ccc(OC)cc2)[C@H]2c3cc(C(=O)N4CCCC4)n(Cc4ccc(C)c(F)c4F)c3C[C@H]2CN1C(=O)c1ccccc1`, for which the values for the composite z-score in test [1] and in test [2] were 0.128 (inactive) and 0.715, respectively. Moreover, the z-score in test [3] was -1.12; in test [4] it was -0.498 (inactive); in test [5], -0.0213 (inactive); in test [6], -0.423 (inactive).

For `CCOC(=O)C[C@H]1[C@H](OC(=O)c2ccc(C(=O)c3ccccc3)cc2)[C@@H](NC(=O)c2ccc3ccccc3c2)c2cc(OCCCO)ccc2N1C(=O)Cc1ccc(OC)cc1`, the composite z-score in test [1] was 0.135 (inactive); in test [2], -0.011. Besides, the z-score was -1.06 in test [3], -1.59 (inactive) in test [4], -0.0477 (inactive) in test [5] and -0.0525 (inactive) in test [6].

With `C=CCOC(=O)[C@H]1[C@@H]2C(=O)O[C@@H](c3ccccc3)[C@@H](c3ccccc3)N2[C@@H](c2ccc(OCCOC(=O)[C@H]3C[C@H]4C(=O)N[C@@H](CCCCNC(C)=O)C(=O)N4[C@H]3c3cccc(OCCO)c3)cc2)[C@]12C(=O)Nc1ccccc12`, the values for the composite z-score in test [1] and in test [2] were 0.899 (inactive) and 0.528, respectively. For the same molecule, the z-score is -1.69 in test [3], -1.77 (inactive) in test [4], -0.843 (inactive) in test [5] and -0.373 (inactive) in test [6].

In the case of `CCCC[C@@H]1C[C@H]1[C@@H](NC(=O)c1cccs1)c1ccc(-c2ccccc2)cc1`, the composite z-score is 0.217 (inactive) in test [1] and -0.319 in test [2]. The z-score in test [3] was 0.0576; in test [4] it was -1.5 (inactive); in test [5], 0.0111 (inactive); in test [6], 0.0204 (inactive).

For `COc1cc2c(cc1OC)CN(C(=O)[C@H]1[C@@H]3C(=O)O[C@@H](c4ccccc4)[C@@H](c4ccccc4)N3[C@@H](c3ccc(O)cc3)[C@]13C(=O)Nc1ccc(C#CCCO)cc13)CC2`, the composite z-score in test [1] is 0.22 (inactive); in test [2] it was 0.798. Also, the z-score is -1.56 in test [3], -3.49 (inactive) in test [4], 0.113 (inactive) in test [5] and 0.393 (inactive) in test [6].

For `COc1cccc(-c2cccc(=O)o2)c1`, the composite z-score in test [1] was -0.256 (inactive); in test [2] it was 0.688. The z-score is 0.0459 in test [3], -2.09 (inactive) in test [4], 0.317 (inactive) in test [5] and -0.169 (inactive) in test [6].
